Source: PubChem BioAssay (NCATS)
Records with an inconclusive call do not appear. A number with no mark means an inactive call. Activity calls are given as the source filed them. Calls come from the whole dose curve.

These compounds were tested against Nucleoprotein (Lymphocytic choriomeningitis virus (strain Armstrong)) (UniProt P09992) (assay: qHTS for Inhibitors of the Functional Ribonucleoprotein Complex (vRNP) of Lymphocytic Choriomeningitis Arenaviruses (LCMV): LCMV Primary Screen - GLuc reporter signal (AID 1347086; note: nearly all actives have a fitted effect of over 70% in size)). Conditions: LCMV minigenome vRNP cell assay, Gaussia luciferase reporter; series mostly up to 57.5 µM; activity change, negative = inhibition: at the top concentration.
% is set by controls: 0 for no effect and ±100 for the full control effect.

Nucleoprotein (Lymphocytic choriomeningitis virus (strain Armstrong)), sequence (P09992 whole entry, looked up): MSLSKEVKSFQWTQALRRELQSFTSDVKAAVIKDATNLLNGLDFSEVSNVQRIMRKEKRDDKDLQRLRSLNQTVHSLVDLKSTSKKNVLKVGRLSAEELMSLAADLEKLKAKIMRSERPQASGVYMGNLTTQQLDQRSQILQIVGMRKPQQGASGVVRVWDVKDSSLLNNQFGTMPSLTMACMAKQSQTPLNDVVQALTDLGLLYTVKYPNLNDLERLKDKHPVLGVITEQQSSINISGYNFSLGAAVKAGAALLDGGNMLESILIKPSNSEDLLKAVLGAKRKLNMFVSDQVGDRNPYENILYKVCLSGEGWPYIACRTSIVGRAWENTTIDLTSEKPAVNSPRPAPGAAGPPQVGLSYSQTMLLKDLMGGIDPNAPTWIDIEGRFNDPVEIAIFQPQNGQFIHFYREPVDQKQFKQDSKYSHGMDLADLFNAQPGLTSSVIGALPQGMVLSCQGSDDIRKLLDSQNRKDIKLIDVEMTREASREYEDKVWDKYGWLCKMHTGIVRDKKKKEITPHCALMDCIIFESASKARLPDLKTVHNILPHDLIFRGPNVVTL

Point of comparison: `CC(C)=CCC[C@@](C)(O)[C@H]1CC=C(C)CC1`, “activity change, negative = inhibition” value 3.62%. Against it:
- O=C(O)[C@@H]1CSCN1 — higher, 7.1%
- OC1(c2ccc(Cl)cc2)CCNCC1 — higher, 4.14%
- CC(C)(C)NC[C@H](O)COc1cccc2c1CCCC2=O — higher, 14%
- O=C1CC[C@@H](C(=O)O)N1 — higher, 22.8%
- CN[C@@H]1[C@H](O)[C@H](NC)[C@H]2O[C@@]3(O)C(=O)C[C@@H](C)O[C@H]3O[C@@H]2[C@H]1O — higher, 13.6%
- O=S(=O)(O)c1ccc2nc(-c3ccccc3)[nH]c2c1 — higher, 41%
- NC(CO)(CO)CO — lower, -20.9%
- O=C(NCC(O)CO)c1c(I)c(C(=O)NCC(O)CO)c(I)c(N(CCO)C(=O)CO)c1I (stereo not drawn) — higher, 5.77%
- Cc1nc([N+](=O)[O-])cn1-c1ccc([N+](=O)[O-])cc1 — higher, 4.32%
- CC(=O)N[C@@H](CC(C)C)C(=O)O — higher, 6.06%
- CCN1CCC[C@H]1CNC(=O)c1c(OC)ccc(Br)c1OC — lower, -0.731%
- NS(=O)(=O)c1ccc(NC(=O)CCC(=O)O)cc1 — higher, 15.8%
- COC(=O)c1cc(Cl)ccc1NS(=O)(=O)C(F)(F)F — lower, -5.77%
- CCC(Cc1c(I)cc(I)c(N)c1I)C(=O)O (stereo not drawn) — lower, -4.43%
- CC(C)(C)NCC(O)COc1cccc2c1C[C@H](O)[C@H](O)C2 (stereo partly drawn) — higher, 8.03%
- CCS(=O)(=O)CCn1c([N+](=O)[O-])cnc1C — lower, 0.124%
- Cc1ccc(O)c2ncccc12 — lower, -0.929%
- CC1(C)O[C@@H]2C[C@H]3[C@@H]4C[C@H](F)C5=CC(=O)C=C[C@]5(C)[C@@]4(F)[C@@H](O)C[C@]3(C)[C@]2(C(=O)CO)O1 — higher, 41.9%
- NS(=O)(=O)c1cc(Cl)c(Cl)c(S(N)(=O)=O)c1 — lower, -0.304%
- NC(=O)NS(=O)(=O)c1ccc(Cl)cc1 — higher, 12.4%
- O=C(N/N=C/c1ccccc1O)c1ccncc1 — lower, 0.884%
- COP(=O)(OC)OC(c1ccc(Cl)cc1)P(=O)(OC)OC (stereo not drawn) — lower, -5.13%
- CN/C(=C\[N+](=O)[O-])NCCSCc1csc(CN(C)C)n1 — higher, 51.2%
- CC1(C)S[C@@H]2[C@H](NC(=O)C(c3ccccc3)S(=O)(=O)O)C(=O)N2[C@H]1C(=O)O (stereo partly drawn) — higher, 7.61%
- COCCCN1CCC(NC(=O)c2cc(Cl)c(N)c3c2OCC3)CC1 — lower, 2.17%
- CC(=O)O[C@@H]1C(=O)O[C@@H]2[C@H]1OC(=O)[C@@H]2OC(C)=O — lower, -9.08%
- Cc1ncc(CO)c(C=O)c1O — lower, -0.972%

With `NCCS(=O)(=O)O` the Potency was “inactive”.
For `CC(=O)OCC[N+](C)(C)C`, the Potency was “inactive”.
With `Cn1nnc2c(C(N)=O)ncn2c1=O` the Potency was “inactive”.
In the case of `COc1ccc2[nH]cc(CCNC(C)=O)c2c1`, the Potency was “inactive”.
For `CC(=O)c1ccc(S(=O)(=O)NC(=O)NC2CCCCC2)cc1`, the Potency was “inactive”.
With `C[C@@H](CN1CC(=O)NC(=O)C1)N1CC(=O)NC(=O)C1` the Potency was “inactive”.
With `CCCNC(C)C(=O)Nc1ccccc1C` (stereo not drawn) the Potency was “inactive”.
`Nc1cc(=O)[nH]c(N)n1` was tested, and the Potency was “inactive”.
`c1ccc2c(c1)CCCC2C1=NCCN1` (stereo not drawn) was tested, and the Potency was “inactive”.

With `CN1C[C@@H]2C[C@H]1CN2c1cc2c(cc1F)c(=O)c(C(=O)O)cn2C1CC1` the “activity change, negative = inhibition” value was 2.77% [at 24.7 µM].
